Source: PubChem BioAssay AID1159580 (chemical genetic matrix, 2015)
Where “and” joins values, the source holds several entries; their conditions need not be identical. Identical values can stand only once. Among all 5,500 compounds or so, about 2,000 (36%) were called active. Another 18% or so got no clear call; they are omitted. Cut-off read from the data, not from the text of the source: active = normalized growth mostly below about 0.91 (no sharp cut-off); inconclusive = no clear call, values can overlap the other calls; inactive = mostly above about 0.92. The list shows a part of the results.

Assay: chemical genetic growth profiling, strain panel (AID 1159580);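 note: tested at 20 µM; growth read once vehicle control cultures reached saturation at 30 °C; 1 = growth at the plate median or of vehicle wells; lower values mean less growth of the strain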
Settings: S. cerevisiae deletion strains, growth OD

Measured: normalized growth

COc1nc(NC(C)C)nc(NC(C)C)n1
inactive: locus YAL013W, strain DEP1, active compounds read low 1.01 | locus YAL021C, strain ccr4, active compounds read low 0.991 | locus YAL026C, strain drs2, active compounds read low 1.04 | locus YAL030W, strain snc1, active compounds read low 1.02 | locus YBL061C, strain skt5, active compounds read low 1.03 | locus YBR009C, strain hhf1, active compounds read low 1.06 | locus YBR021W, strain FUR4, active compounds read low 1.04 | locus YBR023C, strain chs3, active compounds read low 1.03 | locus YBR171W, strain sec66, active compounds read low 1.02 | locus YBR229C, strain ROT2, active compounds read low 0.999 | locus YBR231C, strain swc5, active compounds read low 1.02 | locus YBR279W, strain paf1, active compounds read low 1.01 | locus YCL011C, strain gbp2, active compounds read low 1.02 | locus YCL016C, strain dcc1, active compounds read low 1.01 | locus YCL029C, strain bik1, active compounds read low 1.02 | locus YCL069W, strain vba3, active compounds read low 1.01 | locus YCR088W, strain abp1, active compounds read low 1.02 | locus YDL005C, strain med2, active compounds read low 1.02 | locus YDL035C, strain GPR1, active compounds read low 1.02 | locus YDL040C, strain nat1, active compounds read low 1 | locus YDL074C, strain BRE1, active compounds read low 1.05 | locus YDL101C, strain DUN1, active compounds read low 1.02 | locus YDL134C, strain PPH21, active compounds read low 1 | locus YDL185W, strain tfp1, active compounds read low 1.03 | locus YDL192W, strain arf1, active compounds read low 1.03 | locus YDR001C, strain nth1, active compounds read low 1.02 | locus YDR069C, strain doa4, active compounds read low 1.02 | locus YDR101C, strain arx1, active compounds read low 1.01 | locus YDR137W, strain rgp1, active compounds read low 1.02 | locus YDR150W, strain NUM1, active compounds read low 1.01 | locus YDR159W, strain sac3, active compounds read low 1.07 | locus YDR162C, strain NBP2, active compounds read low 1.01 | locus YDR195W, strain ref2 0.995 | locus YDR297W, strain sur2, active compounds read low 1.03 | locus YDR318W, strain mcm21, active compounds read low 1.02 | locus YDR334W, strain swr1, active compounds read low 1.01 | locus YDR335W, strain msn5, active compounds read low 1.01 | locus YDR388W, active compounds read low 1.03 | locus YDR392W, strain spt3, active compounds read low 1.01 | locus YDR502C, strain sam2, active compounds read low 1.02 | locus YEL003W, strain gim4, active compounds read low 1.02 | locus YEL037C, strain rad23, active compounds read low 1.02 | locus YEL061C, strain CIN8 (second series), active compounds read low 1.03 | locus YEL061C, strain CIN8, active compounds read low 1 | locus YER015W, strain faa2, active compounds read low 1.02 | locus YER016W, strain bim1, active compounds read low 1.01 | locus YER110C, active compounds read low 1.02 | locus YER111C, strain swi4, active compounds read low 1.02 | locus YER155C, strain BEM2 (second series), active compounds read low 1.03 | locus YER155C, strain BEM2, active compounds read low 1.01 | locus YER167W, strain BCK2, active compounds read low 1.01 | locus YFR010W, strain ubp6, active compounds read low 1.03 | locus YGL078C, strain dbp3, active compounds read low 1.01 | locus YGL086W, strain mad1, active compounds read low 1.01 | locus YGL167C, strain pmr1, active compounds read low 1.02 | locus YGL173C, strain kem1, active compounds read low 1.04 | locus YGL227W, strain vid30, active compounds read low 1.04 | locus YGL240W, strain doc1, active compounds read low 1.02 | locus YGL248W, strain PDE1, active compounds read low 1.01 | locus YGL253W, strain hxk2, active compounds read low 1.03 | locus YGR078C, strain PAC10, active compounds read low 1.02 | locus YGR135W, strain pre9, active compounds read low 1.02 | locus YGR229C, strain SMI1, active compounds read low 1.02 | locus YGR252W, strain gcn5, active compounds read low 1.05 | locus YHR013C, strain ard1, active compounds read low 1.03 | locus YHR027C, strain rpn1, active compounds read low 1.03 | locus YHR030C, strain SLT2, active compounds read low 1.01 and 1.07 | locus YHR079C, strain IRE1 (second series), active compounds read low 1.02 | locus YHR079C, strain IRE1, active compounds read low 1.03 | locus YHR094C, strain hxt1, active compounds read low 1.01 | locus YHR129C, strain ARP1, active compounds read low 1.01 | locus YHR142W, strain chs7, active compounds read low 1.04 | locus YHR200W, strain rpn10, active compounds read low 1.01 | locus YIL066C, strain RNR3, active compounds read low 1.02 | locus YIL073C, strain SPO22, active compounds read low 1.08 | locus YIL125W, strain kgd1, active compounds read low 1.01 | locus YIR030C, strain dcg1, active compounds read low 1.01 | locus YJL092W, strain hpr5, active compounds read low 1.02 | locus YJL095W, strain BCK1 (second series), active compounds read low 1.04 | locus YJL095W, strain BCK1, active compounds read low 1.01 and 1.06 | locus YJL115W, strain asf1, active compounds read low 1.02 | locus YJL129C, strain trk1, active compounds read low 1.02 | locus YJL134W, strain LCB3, active compounds read low 1.01 | locus YJL154C, strain vps35, active compounds read low 1.01 | locus YJL164C, strain tpk1, active compounds read low 1.01 | locus YJL166W, strain qcr8, active compounds read low 1.03 | locus YJL168C, strain set2, active compounds read low 1.02 | locus YJL187C, strain SWE1 (second series), active compounds read low 1.01 | locus YJL187C, strain SWE1, active compounds read low 1 | locus YJR043C, strain POL32, active compounds read low 1.03 | locus YJR066W, strain TOR1, active compounds read low 1
